Results reported in PubChem BioAssay AID1159580 (chemical genetic matrix, 2015).
Several values for one entry are separate records, joined by “and”; a condition that tells them apart may be missing. Equal values may be shown once. About 2,000 (36%) of roughly 5,500 compounds were called active. Not shown: some 18% with an inconclusive outcome. No stated cut-off is given here; in the data, active means normalized growth mostly below about 0.91 (no sharp cut-off); inconclusive means no clear call, values can overlap the other calls; inactive means mostly above about 0.92. This is one part of the list.

Assay: chemical genetic growth profiling, strain panel (AID 1159580);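 further: tested at 20 µM; growth read once vehicle control cultures reached saturation at 30 °C; 1 = growth at the plate median or of vehicle wells; lower values mean less growth of the strain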
Details: S. cerevisiae deletion strains, growth OD

Measured: normalized growth

COc1cc2c(cc1OC)C(C)NCC2 (stereo unspecified)
inactive: locus YAL013W, strain DEP1, hits give low values 0.996 | locus YAL021C, strain ccr4, hits give low values 0.967 | locus YAL026C, strain drs2, hits give low values 0.959 | locus YAL030W, strain snc1, hits give low values 0.985 | locus YBL061C, strain skt5, hits give low values 0.97 | locus YBR009C, strain hhf1, hits give low values 0.965 | locus YBR021W, strain FUR4, hits give low values 0.995 | locus YBR023C, strain chs3, hits give low values 0.957 | locus YBR171W, strain sec66, hits give low values 0.958 | locus YBR229C, strain ROT2, hits give low values 0.995 | locus YBR231C, strain swc5, hits give low values 0.982 | locus YBR279W, strain paf1, hits give low values 0.989 | locus YCL011C, strain gbp2, hits give low values 0.979 | locus YCL016C, strain dcc1, hits give low values 1 | locus YCL029C, strain bik1, hits give low values 0.979 | locus YCL069W, strain vba3, hits give low values 0.962 | locus YCR088W, strain abp1, hits give low values 0.982 | locus YDL005C, strain med2, hits give low values 0.976 | locus YDL035C, strain GPR1, hits give low values 1 | locus YDL040C, strain nat1, hits give low values 0.984 | locus YDL074C, strain BRE1, hits give low values 1 | locus YDL101C, strain DUN1, hits give low values 0.996 | locus YDL185W, strain tfp1, hits give low values 0.986 | locus YDL192W, strain arf1, hits give low values 0.98 | locus YDR001C, strain nth1, hits give low values 0.988 | locus YDR069C, strain doa4, hits give low values 0.921 | locus YDR101C, strain arx1, hits give low values 0.979 | locus YDR137W, strain rgp1, hits give low values 0.977 | locus YDR150W, strain NUM1, hits give low values 1.01 | locus YDR159W, strain sac3, hits give low values 0.927 | locus YDR162C, strain NBP2, hits give low values 1.02 | locus YDR195W, strain ref2 0.963 | locus YDR297W, strain sur2, hits give low values 1 | locus YDR318W, strain mcm21, hits give low values 0.986 | locus YDR334W, strain swr1, hits give low values 0.951 | locus YDR335W, strain msn5, hits give low values 0.971 | locus YDR388W, hits give low values 0.978 | locus YDR392W, strain spt3, hits give low values 0.992 | locus YDR502C, strain sam2, hits give low values 0.981 | locus YEL003W, strain gim4, hits give low values 0.976 | locus YEL037C, strain rad23, hits give low values 0.968 | locus YEL061C, strain CIN8 (second series), hits give low values 0.966 | locus YEL061C, strain CIN8, hits give low values 0.995 | locus YER015W, strain faa2, hits give low values 0.976 | locus YER016W, strain bim1, hits give low values 0.983 | locus YER110C, hits give low values 0.963 | locus YER111C, strain swi4, hits give low values 0.959 | locus YER155C, strain BEM2 (second series), hits give low values 0.985 | locus YER155C, strain BEM2, hits give low values 0.99 | locus YER167W, strain BCK2, hits give low values 0.994 | locus YFR010W, strain ubp6, hits give low values 0.945 | locus YGL078C, strain dbp3, hits give low values 0.982 | locus YGL086W, strain mad1, hits give low values 0.982 | locus YGL167C, strain pmr1, hits give low values 0.969 | locus YGL173C, strain kem1, hits give low values 0.97 | locus YGL227W, strain vid30, hits give low values 0.985 | locus YGL240W, strain doc1, hits give low values 0.986 | locus YGL248W, strain PDE1, hits give low values 1 | locus YGL253W, strain hxk2, hits give low values 0.961 | locus YGR078C, strain PAC10, hits give low values 1.02 | locus YGR135W, strain pre9, hits give low values 0.959 | locus YGR252W, strain gcn5, hits give low values 0.996 | locus YHR013C, strain ard1, hits give low values 0.961 | locus YHR027C, strain rpn1, hits give low values 0.976 | locus YHR030C, strain SLT2, hits give low values 0.993 and 1.04 | locus YHR079C, strain IRE1 (second series), hits give low values 0.979 | locus YHR079C, strain IRE1, hits give low values 1.03 | locus YHR094C, strain hxt1, hits give low values 0.985 | locus YHR129C, strain ARP1, hits give low values 1 | locus YHR142W, strain chs7, hits give low values 0.988 | locus YHR200W, strain rpn10, hits give low values 0.98 | locus YIL066C, strain RNR3, hits give low values 1.02 | locus YIL073C, strain SPO22, hits give low values 1.02 | locus YIL125W, strain kgd1, hits give low values 0.981 | locus YIR030C, strain dcg1, hits give low values 0.976 | locus YJL092W, strain hpr5, hits give low values 0.936 | locus YJL095W, strain BCK1 (second series), hits give low values 0.969 | locus YJL095W, strain BCK1, hits give low values 1.02 and 0.99 | locus YJL115W, strain asf1, hits give low values 0.951 | locus YJL129C, strain trk1, hits give low values 0.948 | locus YJL134W, strain LCB3, hits give low values 0.988 | locus YJL154C, strain vps35, hits give low values 0.974 | locus YJL164C, strain tpk1, hits give low values 1.01 | locus YJL166W, strain qcr8, hits give low values 0.977 | locus YJL168C, strain set2, hits give low values 0.978 | locus YJL187C, strain SWE1 (second series), hits give low values 1.01 | locus YJL187C, strain SWE1, hits give low values 0.961 | locus YJR043C, strain POL32, hits give low values 1.02 | locus YJR066W, strain TOR1, hits give low values 0.966 | locus YJR075W, strain HOC1, hits give low values 1.02 | locus YKL009W, strain mrt4, hits give low values 0.984 | locus YKL068W, hits give low values 0.98 | locus YKL085W, strain MDH1 (second series), hits give low values 1.01 | locus YKL085W, strain MDH1, hits give low values 1.01 | locus YKL160W, strain elf1, hits give low values 1.01 | locus YKL190W, strain CNB1, hits give low values 1 | locus YKR001C, strain vps1, hits give low values 0.982 | locus YKR026C, strain gcn3, hits give low values 0.974 | locus YKR091W, strain srl3, hits give low values 0.987 | locus YLL001W, strain dnm1, hits give low values 0.977 | locus YLL026W, hits give low values 0.986 | locus YLL041C, strain sdh2, hits give low values 0.963 | locus YLR027C, strain aat2, hits give low values 0.966 | locus YLR039C, strain RIC1, hits give low values 1.02 | locus YLR058C, strain SHM2, hits give low values 0.996 | locus YLR102C, strain apc9, hits give low values 0.991 | locus YLR113W, strain HOG1, hits give low values 1.01 | locus YLR221C, strain rsa3, hits give low values 0.989 | locus YLR258W, strain gsy2, hits give low values 0.978 | locus YLR262C, strain YPT6 (second series), hits give low values 0.964 | locus YLR262C, strain YPT6, hits give low values 1.05 | locus YLR268W, strain sec22, hits give low values 0.987 | locus YLR320W, strain mms22, hits give low values 0.997 | locus YLR330W, strain CHS5, hits give low values 0.991 | locus YLR342W, strain FKS1 (second series), hits give low values 0.999 | locus YLR342W, strain FKS1, hits give low values 0.982 | locus YLR357W, strain rsc2, hits give low values 0.94 | locus YLR370C, strain arc18, hits give low values 0.955 | locus YLR371W, strain rom2, hits give low values 0.98 | locus YLR384C, strain iki3, hits give low values 0.996 | locus YLR418C, strain cdc73, hits give low values 0.98 | locus YML016C, strain PPZ1, hits give low values 0.988 | locus YML032C, strain rad52, hits give low values 0.978 | locus YML120C, strain ndi1, hits give low values 0.989 | locus YML124C, strain tub3, hits give low values 0.986 | locus YMR058W, strain fet3, hits give low values 0.972 | locus YMR078C, strain ctf18, hits give low values 0.981 | locus YMR125W, strain sto1, hits give low values 0.933 | locus YMR129W, hits give low values 0.985 | locus YMR205C, strain PFK2, hits give low values 0.989 | locus YMR223W, strain ubp8, hits give low values 0.977 | locus YMR231W, strain pep5, hits give low values 0.964 | locus YMR307W, strain GAS1, hits give low values 1.03 | locus YNL067W, strain RPL9B, hits give low values 1.02 | locus YNL071W, strain lat1, hits give low values 0.981 | locus YNL128W, strain TEP1, hits give low values 0.998 | locus YNL153C, strain GIM3, hits give low values 1.02 | locus YNL183C, strain NPR1, hits give low values 0.974 | locus YNL209W, strain ssb2, hits give low values 0.976 | locus YNL233W, strain BNI4, hits give low values 1.02 | locus YNL248C, strain rpa49, hits give low values 0.955 | locus YNL250W, strain rad50, hits give low values 0.972 | locus YNL271C, strain bni1, hits give low values 0.985 | locus YNL298W, strain CLA4, hits give low values 0.972 | locus YNL307C, strain MCK1, hits give low values 0.978 | locus YNL322C, strain KRE1 (second series), hits give low values 0.95 | locus YNR049C, strain mso1, hits give low values 0.952 | locus YNR052C, strain pop2, hits give low values 0.974 | locus YOL012C, strain htz1 0.939 | locus YOL147C, strain pex11, hits give low values 0.989 | locus YOR001W, strain rrp6, hits give low values 0.951 | locus YOR061W, strain CKA2, hits give low values 0.992 | locus YOR069W, strain VPS5, hits give low values 0.987 | locus YOR070C, strain gyp1, hits give low values 0.986 | locus YOR080W, strain dia2, hits give low values 0.982 | locus YOR083W, strain WHI5, hits give low values 1.02 | locus YOR106W, strain vam3, hits give low values 0.998 | locus YOR136W, strain idh2, hits give low values 0.976 | locus YOR144C, strain elg1, hits give low values 0.985 | locus YOR184W, strain ser1, hits give low values 0.998 | locus YOR231W, strain MKK1, hits give low values 1.02 | locus YOR265W, strain rbl2, hits give low values 0.977 | locus YOR270C, strain vph1, hits give low values 0.949 | locus YOR290C, strain snf2, hits give low values 0.997 | locus YOR316C, strain cot1, hits give low values 0.99 | locus YPL051W, strain arl3, hits give low values 0.972 | locus YPL078C, strain atp4, hits give low values 1 | locus YPL106C, strain sse1, hits give low values 0.957 | locus YPL240C, strain hsp82, hits give low values 0.964 | locus YPL241C, strain CIN2, hits give low values 1 | locus YPL256C, strain CLN2, hits give low values 1.03 | locus YPR119W, strain clb2, hits give low values 0.97 | locus YPR141C, strain kar3, hits give low values 0.987 | locus YPR163C, strain tif3, hits give low values 0.994 | locus YPR167C, strain met16, hits give low values 0.964 | strain wtn01, hits give low values 0.96
